Shown is part of a subset that was picked to be rich in hits.
ALOX12 inh: inhibitors of human 12S-lipoxygenase ALOX12 | P18054 | Potency, µM (top dose mostly 108 µM), for inactives: at the top dose activity change, negative = inhibition, actives largely listed as inhibitors | AID 1671190 | purified 12hLO, xylenol orange hydroperoxide absorbance | hit rate 1.1% among 580,000; also: potency is read from the fitted curve at half-maximal effect
Target sequence (P18054 whole entry, looked up): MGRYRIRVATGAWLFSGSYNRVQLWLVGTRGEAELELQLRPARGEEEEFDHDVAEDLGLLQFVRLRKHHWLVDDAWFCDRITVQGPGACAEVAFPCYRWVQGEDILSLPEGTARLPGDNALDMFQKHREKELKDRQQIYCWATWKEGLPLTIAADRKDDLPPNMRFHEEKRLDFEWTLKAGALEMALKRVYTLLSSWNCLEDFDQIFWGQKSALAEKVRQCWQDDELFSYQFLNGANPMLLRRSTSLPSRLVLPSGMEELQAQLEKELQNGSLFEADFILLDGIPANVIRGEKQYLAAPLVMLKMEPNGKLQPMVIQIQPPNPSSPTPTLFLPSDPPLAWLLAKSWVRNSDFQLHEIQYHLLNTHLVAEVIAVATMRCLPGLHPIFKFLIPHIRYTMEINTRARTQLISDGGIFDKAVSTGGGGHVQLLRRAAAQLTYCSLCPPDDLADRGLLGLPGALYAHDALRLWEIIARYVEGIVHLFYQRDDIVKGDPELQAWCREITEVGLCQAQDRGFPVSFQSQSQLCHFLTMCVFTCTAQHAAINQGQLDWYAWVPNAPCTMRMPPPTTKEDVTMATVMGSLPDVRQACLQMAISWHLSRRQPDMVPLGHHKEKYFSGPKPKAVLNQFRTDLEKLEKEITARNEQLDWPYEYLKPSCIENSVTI
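Hydroperoxide product was detected by ferrous iron/xylenol orange as the 573 to 405 nm absorbance ratio. Arachidonic acid at 40 uM (final) was turned over for 30 min at room temperature by 150 nM human 12hLO, pH 7.0 Hepes buffer, after 15 min compound preincubation.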
HT1080 IDH1KD tx: kills HT-1080 cells with IDH1 knockdown. hit rate 2% among 360,000. AID 686971. Potency, µM (doses to about 46.1 µM), for inactives: at the highest dose activity, negative = toxicity, actives largely listed as cytotoxic. HT-1080 IDH1 knockdown viability, ATP luminescence, 48 h;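 also: potency is read from the fitted curve at half-maximal effect; 0% = DMSO wells and -100% = cell-free medium wells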
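Cytotoxicity counter-line: IDH1KD HT-1080, 48 h, CellTiter-Glo. Curves classed by r2, magnitude and activity.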
IL-1B inflam inh: inflammasome signaling inhibition, IL-1 beta readout | THP-1 LPS/ATP IL-1B secretion, AlphaLISA, 16 h; stronger effect = lower value | activity change, % at 57.5 µM | hit rate 4.7% among 360,000 | AID 743279; in the data active = activity change below about -50%; inconclusive = mostly about -30% to -49%
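Secreted IL-1B measured by AlphaLISA bead assay after 16 h compound exposure of THP-1 cells; compounds (final up to 57.5 uM) added 1 h before LPS (250 ng/mL) and ATP (1.25 mM) stimulation; lower signal means less secretion.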
TDP1 cell noCPT: qHTS for Inhibitors of human tyrosyl-DNA phosphodiesterase 1 (TDP1): qHTS in cells in absence of CPT. DT40 Tdp1-/- hTDP1 cells, no CPT, ATP luminescence, 48 h. Potency, µM (doses to about 46.2 µM), without a hit: at the highest dose activity change, negative = growth inhibition, hits mostly inhibitors. hit rate 15% among 420,000. AID 686978, 2013; also: potency is read from the fitted curve at half-maximal effect; nearly all actives have a fitted effect of over 55% in size
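Luminescent ATP content (CellTiter-Glo) served as the growth readout. Knockout chicken DT40 cells expressing human TDP1 were exposed to compounds without camptothecin for a minimum 48 hr at 37 °C.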
HT1080-NT tox: kills 2HG-producing HT-1080-NT fibrosarcoma cells | HT-1080-NT fibrosarcoma viability, CellTiter-Glo ATP luminescence, 48 h | Potency, µM (titrated, usually from 46.1 µM), for inactives: top-dose activity, negative = less viability, usual class: cytotoxic | hit rate 1.6% among 360,000 | AID 686970;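 also: NT is the 2HG producing partner of a matched IDH1 knockdown line; potency is read from the fitted curve at half-maximal effect; 0% = DMSO-treated cells and -100% = media-only wells without cells; nearly all actives have a fitted effect of over 55% in size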
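Luminescent CellTiter-Glo readout after 48 hours of compound exposure at 37 degrees C defined viability of HT-1080-NT cells. Activity was normalized to DMSO wells and cell-free media wells; concentration-response curves were fitted and assigned curve classes.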
TDP1 cell CPT: growth inhibition of DT40 Tdp1-/-;hTDP1 cells with camptothecin (screen for TDP1 inhibitors). hit rate 12% among 420,000. Potency, µM (doses to about 46.2 µM), inactives show at the top dose activity change, negative = growth inhibition, hits mostly inhibitors. chicken DT40 Tdp1-/-;hTDP1 cells + 20 nM CPT, ATP luminescence, 48 h; also: potency is read from the fitted curve at half-maximal effect; nearly all actives have a fitted effect of over 55% in size
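Chicken DT40 Tdp1-/- cells complemented with human TDP1, 400 cells/well, exposed to compounds plus 20 nM camptothecin for at least 48 h at 37 C; viability read as ATP content by CellTiter-Glo luminescence.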
The depositor's hits bear a star; ? = inconclusive; / = not tested or not shown; [ ] = remark or other dose. Unless noted, calls follow the shape of the dose curve; as a rule, active = well fitted curve in the direction sought with a large enough effect; inconclusive = small, poorly fitted or top-dose-only effect, or another doubt; inactive = no such curve, though single readings can be large; an effect the other way counts as inactive or inconclusive. Unless noted, % is scaled to controls: 0 for no effect and ±100 for the full control effect.

SMILES | ALOX12 inh | HT1080 IDH1KD tx | IL-1B inflam inh | TDP1 cell noCPT | HT1080-NT tox | TDP1 cell CPT
Cc1ccccc1-n1nc(C)c2cc(C(=O)N3CCN(S(=O)(=O)c4ccc(F)cc4)CC3)sc21 | 12.8% | -23.8% | -9.9 | 17.8µM* | -0.7% | 10µM*
COc1ccc(S(=O)(=O)N2CCCCCC2)cc1C(=O)N(C)Cc1ccc(C(C)(C)C)cc1 | -4.6% | ? | -72.5* | ? | ? | ?
CCc1nnc(N/N=C/c2cc(C)c(C)cc2C)n1N | 9.2% | ? | -12.5 | ? | -28.0% | -106.5%
Clc1ccc(C[n+]2csc3ccccc32)cc1 | ? | -9.4% | -110.1* | 0.517µM* | -3.9% | 0.411µM*
CCn1nccc1C(=O)N1CCC2(CC1)N=C(c1ccc(C)cc1)NO2 | 55.8% | / | / | / | / | /
COc1ccc(NC(=O)c2c(-c3ccccc3)c(-c3ccccc3)nn(C)c2=O)c(OC)c1 | 0.0% | / | / | ? | / | 16.4µM*
O=C1N[C@H](CC(=O)N2CCn3c(nnc3C(F)(F)F)C2)C(=O)Nc2ccccc21 | 62.2% | / | / | / | / | /
CCCCOCCCNC(=S)Nc1ccc(S(=O)(=O)N2CCOCC2)cc1 | -15.6% | -0.4% | 0.0 | ? | -11.7% | ?
CC(C)(C)Nc1nc2nonc2nc1NC(C)(C)C | -6.2% | ? | -68.0* | ? | ? | 16.4µM*
CCCCCn1ccc(=O)c2c(C(F)(F)F)nccc21 | 0.0% | -12.2% | 16.8 | 18.4µM* | 0.6% | 13µM*
CCCN1CCCC(c2cccc(S(C)(=O)=O)c2)C1 (stereo not drawn) | 0.0% | / | / | / | / | /
COC(=O)C(NS(=O)(=O)c1cccc(S(=O)(=O)NC(C(=O)OC)c2ccccc2)c1)c1ccccc1 (stereo not drawn) | 0.0% | 9.4% | 19.4 | -2.5% | 13.5% | -14.1%
CCOc1cc(C(=S)N2CCC(O)CC2)ccc1OS(=O)(=O)c1ccc(Br)cc1 | ? | -2.9% | -82.4* | 18.4µM* | ? | ?
CC(=O)OCC1=C(C(=O)O)N2C(=O)C(NC(=O)c3ccc(COc4ccc(Cl)cc4)o3)C2SC1 (stereo not drawn) | 39.8µM* | -2.0% | ? | ? | -0.1% | -4.0%
NC(=O)c1ccccc1NC(=O)/C=C/c1c(Cl)cccc1Cl | 0.0% | ? | -22.5 | 18.4µM* | -28.2% | ?
O=C(O)c1cccc(-c2ccc(/C=N/Nc3ccc([N+](=O)[O-])cc3)o2)c1 | ? | -15.8% | -6.6 | -21.8% | -22.9% | 1.3%
CCC1NC(=O)c2ccccc2N1c1cccc(Cl)c1 (stereo not drawn) | ? | ? | 34.2 | 16.4µM* | -27.2% | ?
O=C(c1ccccc1)c1ccc(OCCOCCN2CCN(Cc3ccccc3)CC2)cc1 | ? | ? | ? | 20.6µM* | 18.4µM* | 23.1µM*
CCN(c1cccc(C)c1)S(=O)(=O)c1ccc(N2CCCCS2(=O)=O)cc1 | 0.0% | / | / | 23.1µM* | / | 13µM*
CCOc1ccc(N2C(=O)c3ccccc3NC2(C)CC)cc1 (stereo not drawn) | 130.9% | ? | -23.8 | -35.5% | -22.9% | -9.5%
Cc1cccc(/C=N/Nc2cc(N3CCOCC3)nc(N3CCOCC3)n2)c1 | -0.3% | ? | -78.4* | 16.4µM* | ? | 3.26µM*
COc1cccc(CN2CCN(Cc3cc(OC)c(OC)c(OC)c3)CC2)c1OC | ? | 6.6% | 23.2 | ? | 0.8% | ?
COc1cccc(NC(=S)NC(Cc2ccccc2)c2ccccc2)c1 (stereo not drawn) | 39.8µM* | -26.6% | -7.4 | 16.4µM* | -19.4% | ?
CCN(CC)S(=O)(=O)c1cccc(C(=O)NNC(=O)c2ccc3[nH]c(=O)c(=O)[nH]c3c2)c1 | -12.4% | 3.3% | 14.4 | -4.2% | 1.3% | -4.3%
Cc1ccc(NC(=O)c2oc3ccc(S(=O)(=O)N(C)C4CCCCC4)cc3c2C)c(C)c1 | -11.6% | / | / | 14.6µM* | / | ?
SMILES | ALOX12 inh | HT1080 IDH1KD tx | IL-1B inflam inh | TDP1 cell noCPT | HT1080-NT tox | TDP1 cell CPT
COc1cc2c(cc1OC)C(c1ccc(-c3ccc(Cl)cc3Cl)o1)=NCC2 | ? | 23.1µM* | ? | 0.92µM* | ? | 1.16µM*
O=C(CSc1cnc2cc(S(=O)(=O)N3CCCCC3)ccc2n1)Nc1cccc(Cl)c1 | -12.7% | / | / | / | / | /
O=C(NCc1ccc(Br)o1)c1nc(-c2ccccc2)no1 | -28.4% | / | / | / | / | /
COc1cccc(NC(=O)Cn2c(=O)n(CCCCC(=O)NCc3ccccc3Cl)c(=O)c3ccccc32)c1 | 0.0% | / | / | 18.4µM* | / | ?
CS(=O)(=O)c1ccc(C(=O)N2CCCC(c3nc4ccccc4[nH]3)C2)cc1 (stereo not drawn) | 1.1% | / | / | / | / | /
O=C(Nc1cnn(C23CC4CC(CC(C4)C2)C3)c1)c1cc(-c2ccccc2)on1 | -15.2% | ? | -16.0 | 20.6µM* | 5.1% | 23.1µM*
O=C(c1ccccc1F)N1CCN(c2ccccc2F)CC1 | 0.0% | 11.8% | -12.7 | -28.2% | 18.5% | -11.5%
O=C(NCc1ccccc1)c1ccc(CSc2nc3cccnc3n2Cc2ccccc2F)cc1 | ? | / | / | 18.4µM* | / | ?
CCc1nnc(NC(=O)c2ccc(S(=O)(=O)N(CCOC)CCOC)cc2)o1 | 0.0% | 12.2% | 17.1 | 2.4% | 3.5% | -3.9%
COc1cc(OC)cc(C(=O)Nc2ccc3oc(-c4ccc5ccccc5c4)nc3c2)c1 | 1.9% | / | / | / | / | /
O=C(c1cccc(C(F)(F)F)c1)N1CCCN(C2CC2)CC1 | -2.3% | / | / | / | / | /
CC(=O)OC1CC(C)(C)N(OC(=O)c2ccc(N)cc2)C(C)(C)C1 | 0.0% | 11.0% | 24.4 | -20.1% | 17.7% | ?
c1ccc(Cc2nnc(N3CCCCC3)c3ccccc23)cc1 | 0.8% | ? | -86.3* | ? | -2.4% | -28.4%
Cc1c(-c2ccccc2F)[nH]c2ccc(CNC(=O)CCc3cc(=O)[nH]o3)cc12 | 24.3% | / | / | / | / | /
CCOC(=O)Cn1nc(C2CC2)c2c(C(F)F)cc(-c3cnn(C)c3C)nc21 | 38.9% | / | / | / | / | /
O=C(CSc1nnc(-c2ccccc2O)o1)Oc1ccc(OCc2ccccc2)cc1 | 7.5% | ? | 16.7 | 13µM* | ? | 13µM*

Source: PubChem
